# From PubChem BioAssay (NCATS)
# Records with an inconclusive call do not appear. A call without a number means that no potency is given here. Unmarked numbers belong to inactive results. The source made the active and inactive calls. The call rests on the fitted dose curve; in most records, active means well fitted inhibition curve with a large enough effect; inconclusive means small, poorly fitted or top-dose-only effect; inactive means flat fitted curve, though single readings scatter.
# Tests used:
# [1] = target: Calcium and integrin-binding protein 1 (Homo sapiens) (UniProt Q99828); test: Primary qHTS for Identification of Calcium Integrin Binding Protein 1 (CIB1) Competitor (AID 1508620); details: CIB1-GST / FITC-alphaIIb peptide fluorescence polarization; series mostly up to 114 µM;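 further: GST tagged CIB1 binding a fluorescein labelled alphaIIb integrin peptide tracer; top concentration of the series differs between compounds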
# Sequence of Calcium and integrin-binding protein 1 (Homo sapiens) (Q99828 whole entry, looked up): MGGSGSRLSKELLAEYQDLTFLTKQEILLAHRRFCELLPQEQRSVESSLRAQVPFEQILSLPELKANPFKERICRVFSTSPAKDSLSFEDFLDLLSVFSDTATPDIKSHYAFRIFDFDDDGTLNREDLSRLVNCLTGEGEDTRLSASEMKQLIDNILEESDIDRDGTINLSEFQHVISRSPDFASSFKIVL
# How it was run: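 Fluorescence polarization competition: CIB1-GST (1 uM final) preincubated with compound 15 min at room temperature, then FITC-labeled alphaIIb peptide (100 nM final) added for another 15 min. Polarization read at Ex 480/Em 540.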
# [2] = Primary qHTS for inhibitors of nuclear receptor binding SET domain protein 2 (NSD2) in an isogenic RCH-ACV NSD2 p.E1099K mutant (9B) (AID 1645876); details: RCH-ACV (leukaemia line) NSD2 E1099K (9B) viability, CellTiter-Glo, 72 h; series mostly up to 44.9 µM; further: nearly all actives have a fitted effect of over 70% in size; further: potency means the concentration at half of the fitted maximal effect
compound,measurement,setting,value
CC12CCC(=O)C=C1C(O)CC1C2C(O)CC2(C)C1CC[C@]2(O)C(=O)CO (stereo not given in full),Potency,[1],inactive
same,outcome,[2],inactive [at 9.23 µM]
O=C(OC1C=C(CO)C2C(OC3OC(CO)C(O)C(O)C3O)OC=CC12)c1ccc(O)cc1 (stereo not given),Potency,[1],inactive
same,Potency,[2],inactive
C[C@@H]1O[C@@H](O[C@H]2[C@@H](OC(=O)[C@]34CCC(C)(C)CC3C3=CCC5[C@@]6(C)C[C@H](O)[C@H](O[C@@H]7O[C@H](C(=O)O)[C@@H](O)[C@H](O)[C@H]7O)[C@@](C)(C(=O)O)C6CC[C@@]5(C)[C@]3(C)CC4)OC[C@H](O)[C@@H]2O)[C@H](O)[C@H](O)[C@H]1O[C@@H]1OC[C@@H](O)[C@H](O)[C@H]1O (stereo not given in full),Potency,[1],inactive
same,"activity change, negative = viability loss",[2],-12% [at 9.23 µM]
C[C@@H]1CCC2C(C)(C)[C@H](O)CC[C@]2(C)[C@@]12Cc1c(O)cc3c(c1O2)CNC3=O (stereo not given in full),Potency,[1],inactive
same,Potency,[2],inactive
COc1cc(C(=O)OC[C@H]2O[C@@H](Oc3ccccc3/C=C/C(=O)O)[C@H](O)[C@@H](O)[C@@H]2O)cc(OC)c1OC,Potency,[1],inactive
same,Potency,[2],inactive
C[C@H](NC(c1cccc(C[P+](=O)O)c1)[C@H](C)O)c1ccc(Cl)c(Cl)c1 (stereo not given in full),Potency,[1],inactive
same,Potency,[2],inactive
CN[C@@H]1[C@H](O[C@H]2[C@H](O[C@@H]3[C@@H](O)[C@H](O)[C@@H](N=C(N)N)[C@H](O)[C@H]3N=C(N)N)O[C@@H](C)[C@]2(O)C=O)O[C@@H](CO)[C@H](O)[C@H]1O,Potency,[1],inactive
same,Potency,[2],inactive
C=CC1C(OC2OC(CO)C(O)C(O)C2O)OC=C(C(=O)OC)C1CC1CC(=O)CC(CCc2ccc(O)cc2)O1 (stereo not given),Potency,[1],inactive
same,Potency,[2],inactive
O=C1CCC(=O)N(O)CCCCCNC(=O)CCC(=O)N(O)CCOCCNC(=O)CCC(=O)N(O)CCCCCN1,Potency,[1],inactive
same,Potency,[2],inactive
CCN(CC)c1ccc2c(O)c(C=Nc3ccc(CC(=O)O)c(-c4c5c(nc6ccccc46)CCC(C(=O)NN)C5)c3)c(=O)oc2c1 (stereo not given),Potency,[1],inactive
same,Potency,[2],2900 nM (active)
C=C1C(=O)OC2CC(C)=C(C(C)CCCO)C(O)C12 (stereo not given),Potency,[1],inactive
same,Potency,[2],inactive
C[C@@H]1CCC/C=C/[C@H]2CC(=O)C[C@@H]2[C@@H](O)/C=C/C(=O)O1,Potency,[1],inactive
same,Potency,[2],inactive
C/C=C/C=C/[C@@H]1O[C@](O)([C@H](CC)C(=O)NC/C=C/C=C(\C)[C@@H](OC)[C@@H](C)C2OC(/C=C/C=C/C=C(\C)C(=O)c3c(O)cc[nH]c3=O)[C@H](O)[C@@H]2O)[C@H](O)[C@H](O)C1(C)C (stereo not given in full),Potency,[1],inactive
same,Potency,[2],inactive
CC1(C)C[C@H](O)C[C@@]2(C)OC(=O)C=C12,Potency,[1],inactive
same,Potency,[2],inactive
CN[C@H](CC(C)C)C(=O)N[C@H]1C(=O)N[C@@H](CC(N)=O)C(=O)N[C@H]2C(=O)N[C@H]3C(=O)N[C@H](C(=O)N[C@H](C(=O)O)c4cc(O)cc(O)c4-c4cc3ccc4O)[C@H](O[C@H]3C[C@](C)(N)[C@@H](O)[C@H](C)O3)c3ccc(c(Cl)c3)Oc3cc2cc(c3O[C@@H]2O[C@H](CO)[C@@H](O)[C@H](O)[C@H]2O[C@H]2C[C@](C)(NCc3ccc(-c4ccc(Cl)cc4)cc3)[C@@H](O)[C@H](C)O2)Oc2ccc(cc2Cl)[C@H]1O,Potency,[1],inactive
same,Potency,[2],inactive
CC1CCC2(CO)C(C(=O)O)=CCCC2C1(C)CCc1ccoc1 (stereo not given),Potency,[1],inactive
same,Potency,[2],inactive
CC(=O)OC[C@]12[C@H](OC(C)=O)C(=O)[C@@H]3[C@@H](OC(C)=O)[C@@]14O[C@@]3(C)COC(=O)c1cccnc1[C@@H](C)[C@H](C)C(=O)O[C@@H]([C@H](O)[C@@H]2OC(C)=O)[C@]4(C)O,Potency,[1],inactive
same,Potency,[2],inactive
CC(=O)CC1CCC(C(C)C(=O)OCC(O)CO)O1 (stereo not given),Potency,[1],inactive
same,Potency,[2],inactive
C=C(C(=O)OC)C1C(O)CC2(C)C(=O)CCC(O)(CO)C2C1O (stereo not given),Potency,[1],inactive
same,Potency,[2],inactive
C=C[C@H]1[C@H](O[C@@H]2O[C@H](CO)[C@@H](O)[C@H](O)[C@H]2O)OC=C(C(=O)OC)[C@H]1C/C=C(/C=O)[C@@H]1C(C(=O)OC)=CO[C@@H](O[C@@H]2O[C@H](CO)[C@@H](O)[C@H](O)[C@H]2O)[C@@H]1C=C,Potency,[1],inactive
same,Potency,[2],inactive
COc1cc(C(=O)OC[C@@]2(O)CO[C@@H](O[C@H]3[C@H](Oc4ccc(C(=O)O)cc4OC)O[C@H](CO)[C@@H](O)[C@@H]3O)[C@@H]2O)ccc1O,Potency,[1],inactive
same,Potency,[2],inactive
COC1CC(OC2CCC3(C)C(=CCC4C3C(OC(C)=O)C(OC(=O)/C=C/c3ccccc3)C3(C)C(C(C)O)CCC43O)C2)OC(C)C1OC1CC(OC)C(OC2OC(C)C(OC3OC(CO)C(O)C(O)C3O)C(OC)C2O)C(C)O1 (stereo not given),"activity change, negative = inhibition",[1],-8.58% [at 12.4 µM]
same,"activity change, negative = viability loss",[2],-12.2% [at 9.23 µM]
C[C@@H]1O[C@@H](O[C@H]2[C@H](O[C@H]3[C@H](O)[C@@H](C(=O)O)O[C@@H](O[C@H]4CC[C@@]5(C)C(CC[C@]6(C)C5CC[C@]57OC[C@@]8(CCC(C)(C)CC85)[C@H](O)C[C@]76C)C4(C)C)[C@@H]3O[C@@H]3O[C@H](CO)[C@@H](O[C@@H]4OC[C@@H](O)[C@H](O)[C@H]4O)[C@H](O)[C@H]3O)O[C@H](CO)[C@H](O)[C@@H]2O)[C@H](O)[C@H](O)[C@H]1O (stereo not given in full),"activity change, negative = inhibition",[1],2.06% [at 12.4 µM]
same,"activity change, negative = viability loss",[2],0.445% [at 9.23 µM]
C/C=C(\C)C(=O)O[C@H]1[C@@H](O[C@]2(COC(=O)CC(C)C)O[C@H](COC(=O)C(C)CC)[C@@H](OC(C)=O)[C@@H]2O)O[C@H](COC(C)=O)[C@@H](O)[C@@H]1O (stereo not given in full),Potency,[1],inactive
same,Potency,[2],inactive
C=C1C(O)C[C@@H]2C(C(=O)O)=CO[C@@H](O[C@@H]3O[C@H](CO)[C@@H](O)[C@H](O)[C@H]3OC(=O)c3ccc(O)cc3)[C@H]12 (stereo not given in full),Potency,[1],inactive
same,Potency,[2],inactive
CC1CC(O)/C=C/C(O)C(O)CC(=O)Cc2c(Cl)c(O)cc(O)c2C(=O)O1 (stereo not given),Potency,[1],inactive
same,Potency,[2],inactive
CC1(C)CC2=C3C=CC4C5(C)CCC(O)C(C)(C)C5CCC4(C)C3(C)CCC2(C)C(O)C1 (stereo not given),Potency,[1],inactive
same,Potency,[2],inactive
O=C(/C=C\c1ccc(O)cc1)N[C@@H](Cc1ccc(O)cc1)C(=O)O,Potency,[1],inactive
same,Potency,[2],inactive
CC1(C)CCC[C@@]2(C)C1[C@H](OC(=O)/C=C/C=C/C(=O)O)C=C1COC(=O)[C@@]12O (stereo not given in full),Potency,[1],inactive
same,Potency,[2],inactive
CC1OC(OC2C(CO)OC(OCC3OC(OC(=O)C45CCC(C)(C)CC4C4=CCC6C7(C)CCC(OC8OC(CO)C(O)C(OC9OC(CO)C(O)C(O)C9O)C8O)C(C)(C)C7CCC6(C)C4(C)CC5)C(O)C(O)C3O)C(O)C2O)C(O)C(O)C1OC1OC(CO)C(O)C(O)C1O (stereo not given),"activity change, negative = inhibition",[1],-4.16% [at 12.4 µM]
same,"activity change, negative = viability loss",[2],-0.174% [at 9.23 µM]
Cc1ccc(S(=O)(=O)c2ccc([N+](=O)[O-])o2)cc1,Potency,[1],inactive
same,Potency,[2],649 nM (active)
C[C@@H]1O[C@@H](O[C@@H]2[C@@H](O)[C@H](O[C@H]3CC[C@@]4(C)C(CC[C@]5(C)C4CC=C4[C@@H]6CC(C)(C)CC[C@]6(C(=O)O[C@@H]6O[C@H](CO)[C@@H](O)[C@H](O)[C@H]6O)CC[C@]45C)C3(C)C)O[C@H](C(=O)O)[C@H]2O)[C@H](O)[C@H](O)[C@H]1O (stereo not given in full),Potency,[1],inactive
same,"activity change, negative = viability loss",[2],-9.85% [at 9.23 µM]
C/C=C/C=C/C(=O)N1CC[C@]23c4ccccc4N[C@H]4N(C)c5cccc6c5[C@@]42CCN([C@H]6C2OC2(C)C)[C@H]13 (stereo not given in full),Potency,[1],inactive
same,Potency,[2],inactive
CC1COC2(OC3CC4C5CC(O[C@@H]6O[C@H](C)[C@@H](O[C@@H]7O[C@@H](C)[C@H](O)[C@@H](O)[C@H]7O)[C@H](O)[C@H]6O)C6CC(O)CCC6(C)C5CCC4(C)C3C2C)C(O)C1 (stereo not given in full),Potency,[1],inactive
same,Potency,[2],inactive
O=C(NOCC(O)CO)c1ccc(F)c(F)c1Nc1ccc(I)cc1F (stereo not given),Potency,[1],inactive
same,Potency,[2],inactive
O=C(O)c1cc2cccc([N+](=O)[O-])c2[nH]1,Potency,[1],inactive
same,Potency,[2],inactive
C[C@@H]1O[C@@H](O[C@H]2[C@@H]3C=CO[C@@H](O[C@@H]4O[C@H](CO)[C@@H](O)[C@H](O)[C@H]4O)[C@@H]3[C@@]3(CO)O[C@@H]23)[C@H](OC(=O)/C=C/c2ccc(O)c(O)c2)[C@H](O)[C@H]1O,Potency,[1],inactive
same,Potency,[2],inactive
COc1c2c(cc3c1-c1c(cc4c(c1OC)OCO4)CC(C)C(C)C3)OCO2 (stereo not given),Potency,[1],inactive
same,Potency,[2],inactive
C/C=C(\C)C(=O)O[C@@H]1CC2[C@@H](CC=C3C[C@@H](O[C@H]4C[C@H](OC)[C@H](O[C@H]5C[C@H](OC)[C@H](O[C@@H]6O[C@H](C)[C@@H](O[C@H]7C[C@H](OC)[C@H](O[C@@H]8O[C@H](CO)[C@@H](O)[C@H](O)[C@H]8O)[C@@H](C)O7)[C@H](OC)[C@H]6O)[C@@H](C)O5)[C@@H](C)O4)CC[C@@]32C)[C@@]2(O)CC[C@H](C(C)=O)[C@@]12C (stereo not given in full),"activity change, negative = inhibition",[1],2.76% [at 12.4 µM]
same,"activity change, negative = viability loss",[2],-8.77% [at 9.23 µM]
CC(Nc1ncnc2nc[nH]c12)c1cc2cccc(Cl)c2c(=O)n1-c1ccccc1 (stereo not given),Potency,[1],inactive
same,Potency,[2],332 nM (active)
COc1ccc(CN2C(=O)C(=O)c3cc(S(=O)(=O)N4CCC[C@H]4COc4cccnc4)ccc32)cc1,Potency,[1],inactive
same,Potency,[2],inactive
CC(C)[C@H]1CC[C@@]2(O)COC(=O)[C@H]2[C@@H]1/C=C(\CO)C(=O)O,Potency,[1],inactive
same,Potency,[2],inactive
CC1(O)CCCC2(C)C1CCC13CC(CO)C(CCC12)C3 (stereo not given),Potency,[1],inactive
same,Potency,[2],inactive
CC1(O)CC(O)C2(O)C=COC(O[C@@H]3O[C@H](CO)[C@@H](O)[C@H](O)[C@H]3O)C12 (stereo not given in full),Potency,[1],inactive
same,Potency,[2],inactive
CC[C@H]1OC(=O)[C@H](C)[C@@H](O[C@H]2C[C@@](C)(OC)[C@@H](O)[C@H](C)O2)[C@H](C)[C@@H](O[C@@H]2O[C@H](C)C[C@H](N(C)C)[C@H]2O)[C@](C)(O)C[C@@H](C)C(=O)[C@H](C)[C@H]2OC(=O)O[C@@]21C,Potency,[1],inactive
same,Potency,[2],inactive
